# Test results reported in PubChem BioAssay (EPA / NIEHS).
# Records with an inconclusive call do not appear. The source made the active and inactive calls. Rule for the calls, unless noted: active = hit-call score of the fitted dose curve at least 0.9, where 1 is the maximum; inconclusive = response in the unintended direction; inactive = score below 0.9.
# Experiments:
# [1] = Tanguay_ZF_120hpf_TR_legacy: (Legacy) Oregon State University Tanguay Lab 120 Hour Post-fertilization zebrafish Assay for Touch Response (AID 2283667)
# Outline: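 Tropical 5D wild-type zebrafish embryos statically exposed to 120 hpf at 28°C, sealed and dark-covered, 0.64% DMSO final; touch response scored as present/absent by brightfield microscopy at 120 hpf. Trimethyltin chloride 5 uM positive control; dead embryos not scored.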
# [2] = STM_H9_OrnithineISnorm_perc: Stemina devTOX quickPredict H9 human embryonic stem cell (hESC)-based Assay for Ornithine (ORN) Metabolite Biomarker, Normalized (AID 2283712; active = hit-call score of the fitted dose curve at least 0.9, where 1 is the maximum; inactive = score below 0.9;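 note: ornithine released into spent medium during last day measured by mass spectrometry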)
# Outline: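 H9 human embryonic stem cells kept pluripotent receive test chemical over 72 h, refreshed daily by media exchange. Media from the closing 24 h is deproteinized and analysed by UPLC-HRMS on an amide column; ornithine signal is scaled to labelled standard and vehicle.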
# [3] = STM_H9_CystineISnorm_perc: Stemina devTOX quickPredict H9 human embryonic stem cell (hESC)-based Assay for Cystine (CYSS) Metabolite Biomarker, Normalized (AID 2283713; active = hit-call score of the fitted dose curve at least 0.9, where 1 is the maximum; inactive = score below 0.9)
# Outline: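 H9 hESC, pluripotent; compound 72h, re-dosed q24h with medium change. Last-24h medium → 40% acetonitrile deproteinization → UPLC-HRMS. CYSS area / C13-CYSS standard, then % of 0.1% DMSO median.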
# [4] = STM_H9_OrnCyssISnorm_ratio: Stemina devTOX quickPredict H9 human embryonic stem cell (hESC)-based Assay for Ornithine (ORN):Cystine (CYSS) Ratio (AID 2283714)
# Outline: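 Undifferentiated H9 hESCs exposed 72 h, media and compound replaced every 24 h; final 24-h conditioned media deproteinized and analysed by UPLC-HRMS against C13 spike-ins. Value is the internal-standard-normalized ORN/CYSS ratio versus 0.1% DMSO.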
# [5] = CEETOX_H295R_MTT_cell_viability: Viability Assessment in the CeeTox HT-H295R MTT Assay (AID 2283718; active = hit-call score of the fitted dose curve at least 0.9, where 1 is the maximum; inactive = score below 0.9)
# Outline: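 Human H295R adrenal cells, prestimulated 48 h with 10 uM forskolin, were exposed 48 h to chemicals in 0.1% DMSO. Viability was measured in the same wells by MTT (0.5 mg/ml, 4 h, 37 C), absorbance 570/650 nm, as percent of controls.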
# [6] = Tanguay_ZF_120hpf_ActivityScore_legacy: (Legacy) Oregon State University Tanguay Lab 120 Hour Post-fertilization zebrafish Assay Score for Activity (AID 2283742);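 for AC50: dechorionated Tropical 5D wild-type zebrafish embryos held singly per well; static exposure from 6 hpf until 120 hpf at 28 °C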
# Outline: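 Dechorionated Tropical 5D embryos, one per well from 6 hpf, statically exposed to 120 hpf at 28 °C in 0.64% DMSO. Mortality and malformations scored binary by brightfield microscopy; activity score combines 18 endpoints, fitted positively versus DMSO.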
# [7] = read-out: Cytochrome P450 (CYP24A1_1), CYP24A1 (gene 1591); test: LTEA_HepaRG_CYP24A1_1: Life Technologies and Expression Analysis (LTEA) Assay for Cytochrome P450 (CYP24A1_1) using HepaRG (AID 2283671; active = hit-call score of the fitted dose curve at least 0.9, where 1 is the maximum; inactive = score below 0.9); conditions: mRNA level, 48 h; actives raise or lower the signal
# Outline: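 Differentiated human HepaRG cells in serum-free induction medium, exposed 48 h in duplicate to eight half-log concentrations from 100 uM top, 0.5% DMSO. Transcript measured by TaqMan qRT-PCR, normalised to ACTB, GAPDH, POLR2A; bidirectional fitting versus DMSO.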
# [8] = target: Luciferin 4-monooxygenase (Photinus pyralis) (UniProt P08659); test: CCTE_Simmons_QuantiLum_inhib_2: CCTE's Firefly Luciferase Inhibition Assay, Simmons Lab (AID 2283767)
# Outline: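 Luminescence loss relative to DMSO vehicle defines inhibition; detection reagent containing 150 uM D-luciferin and 147 uM dATP (final, pH 7.8) is injected immediately before each read. Enzyme is preincubated with an 8-point titration (5 nM–87.5 uM final) for 30 min at 37C.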
# Sequence of Luciferin 4-monooxygenase (Photinus pyralis) (P08659 whole entry, looked up): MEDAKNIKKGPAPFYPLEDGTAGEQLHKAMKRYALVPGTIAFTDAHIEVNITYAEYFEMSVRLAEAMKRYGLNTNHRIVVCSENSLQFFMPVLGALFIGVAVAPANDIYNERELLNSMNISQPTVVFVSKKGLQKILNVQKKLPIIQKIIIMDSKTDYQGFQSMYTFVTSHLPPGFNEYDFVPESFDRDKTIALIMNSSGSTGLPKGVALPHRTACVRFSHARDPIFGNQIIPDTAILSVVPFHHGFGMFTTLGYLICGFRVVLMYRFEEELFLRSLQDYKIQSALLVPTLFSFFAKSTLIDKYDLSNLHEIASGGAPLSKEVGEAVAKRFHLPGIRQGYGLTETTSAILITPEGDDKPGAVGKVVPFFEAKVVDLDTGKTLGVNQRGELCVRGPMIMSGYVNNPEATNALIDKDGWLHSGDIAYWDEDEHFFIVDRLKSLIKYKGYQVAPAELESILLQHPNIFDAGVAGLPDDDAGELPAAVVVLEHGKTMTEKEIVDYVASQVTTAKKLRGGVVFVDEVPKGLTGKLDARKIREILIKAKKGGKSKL
structure (smiles),measurement,setting,value
CC[C@H]1CC[C@H](NCc2cc3c(cc2OC)[C@H]2C[C@H]2C(=O)N3C)[C@H](c2ccccc2)N1,outcome,[1],inactive
same,AC50,[2],9.25 µM (active)
same,AC50,[3],7.32 µM (active)
same,AC50,[4],8.66 µM (active)
same,outcome,[5],inactive
same,outcome,[6],inactive
COc1cccc(-c2ccc(/C=C\CN3CCCCCC3)cc2Cl)c1,outcome,[1],inactive
same,AC50,[2],3.59 µM (active)
same,AC50,[3],4.11 µM (active)
same,AC50,[4],3.97 µM (active)
same,outcome,[5],inactive
same,AC50,[6],41.8 µM (active)
CC(C)CCO,outcome,[1],inactive
same,outcome,[2],inactive
same,AC50,[3],0.118 µM (active)
same,outcome,[6],inactive
CCCCCCCCCCCCc1ccccc1,outcome,[1],inactive
same,outcome,[2],inactive
same,outcome,[3],inactive
same,outcome,[6],inactive
CC(C)CC(C)(O)C#CC(C)(O)CC(C)C (centres undefined),outcome,[1],inactive
same,AC50,[2],75 µM (active)
same,AC50,[3],60.1 µM (active)
same,AC50,[4],63.2 µM (active)
same,outcome,[5],inactive
same,outcome,[6],inactive
C=CCCCCCCCCC(=O)O,outcome,[1],inactive
same,outcome,[5],inactive
same,outcome,[6],inactive
CNCc1ccc(NC(=O)c2c[nH]c3c2C(=O)CCC3)cc1,outcome,[1],inactive
same,outcome,[2],inactive
same,outcome,[3],inactive
same,outcome,[4],inactive
same,outcome,[6],inactive
CCN(C(=O)c1cc(C)cc(OC[C@H](C)Nc2ccncc2)c1)C(C)C,outcome,[1],inactive
same,outcome,[2],inactive
same,AC50,[3],7 µM (active)
same,AC50,[4],7 µM (active)
same,outcome,[6],inactive
Cn1c(=O)cc(Oc2ccc(F)cc2F)c2cnc(NCC(C)(C)O)nc21,outcome,[1],inactive
same,outcome,[2],inactive
same,outcome,[3],inactive
same,outcome,[4],inactive
same,outcome,[5],inactive
same,outcome,[6],inactive
COC(=O)c1ccccc1O,outcome,[1],inactive
same,outcome,[6],inactive
O=C(O)c1cc(N=Nc2ccc(S(=O)(=O)Nc3ccccn3)cc2)ccc1O,outcome,[6],inactive
CCOCCOCCOCCO,outcome,[1],inactive
same,outcome,[6],inactive
CC(=O)OC[C@H]1O[C@@](COC(C)=O)(O[C@H]2O[C@H](COC(C)=O)[C@@H](OC(C)=O)[C@H](OC(C)=O)[C@H]2OC(C)=O)[C@@H](OC(C)=O)[C@@H]1OC(C)=O,outcome,[1],inactive
same,outcome,[6],inactive
Cc1c(-c2cccnc2)c2ccccc2n1CCCCC(=O)O,outcome,[5],inactive
same,outcome,[6],inactive
CC(C)=CCC/C(C)=C/CO,outcome,[1],inactive
same,outcome,[6],inactive
CC1(C)C(=O)N(Br)C(=O)N1Br,outcome,[1],inactive
same,outcome,[6],inactive
C1N2CN3CN1CN(C2)C3,outcome,[1],inactive
same,outcome,[6],inactive
CCCCC(CC)COC(=O)CCCCCCCCC(=O)OCC(CC)CCCC (centres undefined),outcome,[1],inactive
same,outcome,[6],inactive
O=C1CCC(N2C(=O)c3ccccc3C2=O)C(=O)N1 (centres undefined),AC50,[2],0.124 µM (active)
same,outcome,[3],inactive
same,AC50,[4],0.121 µM (active)
same,outcome,[6],inactive
O=C1OC(=O)C2C3C=CC(C3)C12 (centres undefined),outcome,[1],inactive
same,outcome,[6],inactive
CC(O)CN(CCN(CC(C)O)CC(C)O)CC(C)O (centres undefined),outcome,[1],inactive
same,outcome,[6],inactive
CC[C@H]1OC(=O)[C@H](C)[C@@H](O[C@H]2C[C@@](C)(OC)[C@@H](O)[C@H](C)O2)[C@H](C)[C@@H](O[C@@H]2O[C@H](C)C[C@H](N(C)C)[C@H]2O)[C@](C)(O)C[C@@H](C)C(=O)[C@H](C)[C@@H](O)[C@]1(C)O,outcome,[6],inactive
CCOC(=O)COc1ccc2c(c1)CC(NCC(O)c1cccc(Cl)c1)CC2 (centres undefined),outcome,[1],inactive
same,AC50,[6],30 µM (active)
COC(=O)CC(=O)OC,outcome,[1],inactive
same,outcome,[6],inactive
O=c1[nH]c2ccc(S(=O)CCN3CCC(Cc4ccc(F)cc4)CC3)cc2o1 (centres undefined),outcome,[2],inactive
same,AC50,[3],3.91 µM (active)
same,AC50,[4],5 µM (active)
same,outcome,[5],inactive
same,outcome,[6],inactive
Cc1ccc(S(=O)(=O)O)cc1C,outcome,[1],inactive
same,outcome,[6],inactive
CCCC(=O)OCC,outcome,[1],inactive
same,outcome,[6],inactive
COC(=O)c1c(Cl)c(Cl)c(C(=O)OC)c(Cl)c1Cl,outcome,[5],inactive
same,outcome,[6],inactive
Cc1ccc(C)c(O)c1,outcome,[1],inactive
same,outcome,[6],inactive
CC(=O)OCCC(C)C,outcome,[1],inactive
same,outcome,[6],inactive
O=C(O)c1cccc(Oc2ccccc2)c1,outcome,[7],inactive
same,outcome,[6],inactive
COCCOc1cc2cc(C(=O)NC3CCN(C(C)C)CC3)n(CC(=O)Nc3ccc(Cl)cn3)c2cn1,outcome,[1],inactive
same,outcome,[6],inactive
CC1=CC(=O)CC(C)(C)C1,outcome,[5],inactive
same,outcome,[6],inactive
C1=CCCC=CCCC=CCC1,outcome,[1],inactive
same,outcome,[6],inactive
CC(=O)c1ccc2c(c1)[C@H](NC(=O)c1ccc(F)cc1)[C@@H](O)C(C)(C)O2,outcome,[1],inactive
same,outcome,[6],inactive
CCc1cc(SCc2sc(-c3ccc(C(F)(F)F)cc3)nc2CN2CCN(c3ccc(OC)cc3)CC2)ccc1OCC(=O)O,outcome,[1],inactive
same,AC50,[6],61.5 µM (active)
O=C(O)CC(O)C(=O)O (centres undefined),outcome,[1],inactive
same,outcome,[6],inactive
Cc1[nH]cnc1C[C@H]1CCc2c(C)c3ccccc3n2C1=O,outcome,[1],inactive
same,outcome,[6],inactive
same,outcome,[8],inactive
CCOCCO,outcome,[1],inactive
same,outcome,[6],inactive
